For some assays here: Results with a measured potency or affinity are listed apart.
Experiments:
Parameters in all cases: scale not given: direction of the effect not stated beside the values
[1] = molecular target: Protein translocase subunit SecA (Escherichia coli (strain K12)) (UniProt P10408); assay: Assay to Identify E. coli SecA ATPase Inhibitors; assay type: functional; conditions: 30 µM
[2] = molecular target: T1, Ubiquitin-activating enzyme e1, putative (Leishmania donovani (strain BPK282A1)) (UniProt E9BSI1); assay: Leishmania donovani Ubiquitin Activating Enzyme (LdE1); assay type: functional; conditions: 30 µM
T1 sequence (whole entry): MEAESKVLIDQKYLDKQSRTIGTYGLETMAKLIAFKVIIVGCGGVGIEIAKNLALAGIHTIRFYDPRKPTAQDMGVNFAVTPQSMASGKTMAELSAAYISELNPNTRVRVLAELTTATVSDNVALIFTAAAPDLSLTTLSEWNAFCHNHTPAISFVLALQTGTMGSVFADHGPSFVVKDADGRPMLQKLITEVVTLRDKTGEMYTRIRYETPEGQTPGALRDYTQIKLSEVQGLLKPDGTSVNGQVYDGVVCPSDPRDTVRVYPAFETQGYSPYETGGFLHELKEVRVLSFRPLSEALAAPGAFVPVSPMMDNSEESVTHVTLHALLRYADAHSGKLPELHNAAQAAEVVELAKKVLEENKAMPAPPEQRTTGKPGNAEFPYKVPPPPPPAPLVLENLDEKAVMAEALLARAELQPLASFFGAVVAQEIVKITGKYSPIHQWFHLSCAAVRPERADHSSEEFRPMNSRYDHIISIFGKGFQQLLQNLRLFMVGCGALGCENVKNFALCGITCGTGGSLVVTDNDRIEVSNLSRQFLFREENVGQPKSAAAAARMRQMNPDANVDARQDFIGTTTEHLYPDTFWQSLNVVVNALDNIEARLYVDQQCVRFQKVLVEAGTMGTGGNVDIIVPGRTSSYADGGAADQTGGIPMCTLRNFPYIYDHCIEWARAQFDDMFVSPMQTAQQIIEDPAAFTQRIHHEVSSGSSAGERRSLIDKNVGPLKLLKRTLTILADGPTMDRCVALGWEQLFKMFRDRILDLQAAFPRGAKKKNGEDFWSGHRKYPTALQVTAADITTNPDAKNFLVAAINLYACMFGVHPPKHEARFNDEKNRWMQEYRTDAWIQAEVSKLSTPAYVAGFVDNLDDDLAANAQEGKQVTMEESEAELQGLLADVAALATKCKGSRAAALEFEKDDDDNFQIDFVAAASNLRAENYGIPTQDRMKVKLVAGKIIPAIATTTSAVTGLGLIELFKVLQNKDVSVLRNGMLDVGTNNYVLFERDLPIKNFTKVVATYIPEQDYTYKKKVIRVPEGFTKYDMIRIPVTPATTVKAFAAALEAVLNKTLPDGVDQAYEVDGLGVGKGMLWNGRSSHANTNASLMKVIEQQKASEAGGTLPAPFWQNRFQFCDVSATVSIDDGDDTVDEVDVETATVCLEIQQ

[3] = molecular target: AMP-activated protein kinase, AMPK (Homo sapiens) (UniProt P54646+O43741+P54619+Q9UGJ0+Q9Y478+Q13131+Q9UGI9); assay: AMP-dependent Kinase enzyme assay. An in vitro enzyme assay that detects ADP turnover that is directly proportional to AMPK activity. This uses naive AMPK that is activated during the assay with MK-8722; assay type: functional; conditions: 30 µM
[4] = molecular target: Sialic acid-binding Ig-like lectin 9 (Homo sapiens) (UniProt Q9Y336); assay: Hs-Siglec9 ALPHAscreen SOP 20170721; conditions: 10 µM
[5] = system: Trypanosoma cruzi; assay: Trypanosoma cruzi phosphomannomutase and mannose-1-phosphate guanylyltransferase assay; assay type: functional; conditions: 10 µM
[6] = molecular target: T2, Arginase-2, mitochondrial (Homo sapiens) (UniProt P78540); assay: in vitro enzyme assay to detect the production of urea directly proportional to the activity of Arginase II; assay type: functional; conditions: 33.3 µM; note: in the data most compounds retested in dose-response had high values
T2 sequence (whole entry): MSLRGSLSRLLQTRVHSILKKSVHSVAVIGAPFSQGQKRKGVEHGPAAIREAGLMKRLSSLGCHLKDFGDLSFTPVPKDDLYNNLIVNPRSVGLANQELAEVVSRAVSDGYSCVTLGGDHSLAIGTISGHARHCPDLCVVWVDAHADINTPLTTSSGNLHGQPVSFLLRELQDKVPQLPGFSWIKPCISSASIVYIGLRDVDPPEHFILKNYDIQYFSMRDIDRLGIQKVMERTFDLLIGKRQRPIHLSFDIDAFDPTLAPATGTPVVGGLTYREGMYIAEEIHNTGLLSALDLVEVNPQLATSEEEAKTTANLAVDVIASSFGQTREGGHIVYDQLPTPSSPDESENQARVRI

[7] = molecular target: T3, Proteasome subunit beta (Trypanosoma cruzi) (UniProt O96673); assay: Trypanosoma cruzi proteasome chymotrypsin-like activity (TcProtChymo) assay.; note: in the data most compounds retested in dose-response had high values; assay type: functional; conditions: 9.37 µM
T3 sequence (whole entry): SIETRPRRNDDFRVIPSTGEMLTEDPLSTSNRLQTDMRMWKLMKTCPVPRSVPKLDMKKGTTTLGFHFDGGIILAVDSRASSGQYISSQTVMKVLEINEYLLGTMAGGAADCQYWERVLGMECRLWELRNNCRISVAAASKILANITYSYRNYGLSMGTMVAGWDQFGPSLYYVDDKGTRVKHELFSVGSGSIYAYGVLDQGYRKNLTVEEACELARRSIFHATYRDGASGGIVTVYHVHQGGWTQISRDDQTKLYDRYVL

[8] = species on record: Homo sapiens; assay: To identify inhibition of the IFN signalling (Jak-Stat) pathway via expression of an eGFP reporter gene under the control of an IFN-stimulated response element (ISRE) containing MxA promoter.; assay type: functional; conditions: 30 µM
[9] = molecular target: T4, Tyrosyl-tRNA synthetase, putative (Trypanosoma cruzi (strain CL Brener)) (UniProt Q4DSP6); assay: Trypanosoma cruzi tyrosyl tRNA synthetase (TcYRS) _High Tyrosine SOP; assay type: functional; conditions: 30 µM; note: in the data most compounds retested in dose-response had high values
T4 sequence (whole entry): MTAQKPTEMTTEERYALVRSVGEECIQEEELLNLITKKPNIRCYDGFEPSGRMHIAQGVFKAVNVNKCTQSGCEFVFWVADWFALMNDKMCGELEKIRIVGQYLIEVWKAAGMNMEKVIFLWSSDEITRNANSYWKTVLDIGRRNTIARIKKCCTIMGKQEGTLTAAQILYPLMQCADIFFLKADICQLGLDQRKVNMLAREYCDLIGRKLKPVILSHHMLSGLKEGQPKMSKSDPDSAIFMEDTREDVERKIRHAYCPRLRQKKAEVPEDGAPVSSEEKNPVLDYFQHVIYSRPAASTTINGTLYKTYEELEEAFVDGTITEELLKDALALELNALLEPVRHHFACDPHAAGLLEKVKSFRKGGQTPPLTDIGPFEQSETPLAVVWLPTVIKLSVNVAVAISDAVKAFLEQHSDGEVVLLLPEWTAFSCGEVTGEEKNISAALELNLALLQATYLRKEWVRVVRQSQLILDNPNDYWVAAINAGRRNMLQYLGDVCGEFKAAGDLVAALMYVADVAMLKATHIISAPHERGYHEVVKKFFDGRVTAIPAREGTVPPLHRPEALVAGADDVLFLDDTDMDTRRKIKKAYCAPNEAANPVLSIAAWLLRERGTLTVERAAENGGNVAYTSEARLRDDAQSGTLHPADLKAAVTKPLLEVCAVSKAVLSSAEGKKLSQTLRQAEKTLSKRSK

[10] = molecular target: T4, Tyrosyl-tRNA synthetase, putative (Trypanosoma cruzi (strain CL Brener)); assay: Trypanosoma cruzi tyrosyl tRNA synthetase (TcYRS) SOP; assay type: functional; conditions: 30 µM
[11] = molecular target: Chromo domain-containing protein 1 (Saccharomyces cerevisiae (strain ATCC 204508 / S288c) (Baker's yeast)) (UniProt P32657); assay: ScCHD-1 Enzyme Inhibition Assay; assay type: functional; conditions: 30 µM; note: in the data most compounds retested in dose-response had high values
Chain of Chromo domain-containing protein 1 (Saccharomyces cerevisiae (strain ATCC 204508 / S288c) (Baker's yeast)) (P32657 whole entry, the tested form may be a part): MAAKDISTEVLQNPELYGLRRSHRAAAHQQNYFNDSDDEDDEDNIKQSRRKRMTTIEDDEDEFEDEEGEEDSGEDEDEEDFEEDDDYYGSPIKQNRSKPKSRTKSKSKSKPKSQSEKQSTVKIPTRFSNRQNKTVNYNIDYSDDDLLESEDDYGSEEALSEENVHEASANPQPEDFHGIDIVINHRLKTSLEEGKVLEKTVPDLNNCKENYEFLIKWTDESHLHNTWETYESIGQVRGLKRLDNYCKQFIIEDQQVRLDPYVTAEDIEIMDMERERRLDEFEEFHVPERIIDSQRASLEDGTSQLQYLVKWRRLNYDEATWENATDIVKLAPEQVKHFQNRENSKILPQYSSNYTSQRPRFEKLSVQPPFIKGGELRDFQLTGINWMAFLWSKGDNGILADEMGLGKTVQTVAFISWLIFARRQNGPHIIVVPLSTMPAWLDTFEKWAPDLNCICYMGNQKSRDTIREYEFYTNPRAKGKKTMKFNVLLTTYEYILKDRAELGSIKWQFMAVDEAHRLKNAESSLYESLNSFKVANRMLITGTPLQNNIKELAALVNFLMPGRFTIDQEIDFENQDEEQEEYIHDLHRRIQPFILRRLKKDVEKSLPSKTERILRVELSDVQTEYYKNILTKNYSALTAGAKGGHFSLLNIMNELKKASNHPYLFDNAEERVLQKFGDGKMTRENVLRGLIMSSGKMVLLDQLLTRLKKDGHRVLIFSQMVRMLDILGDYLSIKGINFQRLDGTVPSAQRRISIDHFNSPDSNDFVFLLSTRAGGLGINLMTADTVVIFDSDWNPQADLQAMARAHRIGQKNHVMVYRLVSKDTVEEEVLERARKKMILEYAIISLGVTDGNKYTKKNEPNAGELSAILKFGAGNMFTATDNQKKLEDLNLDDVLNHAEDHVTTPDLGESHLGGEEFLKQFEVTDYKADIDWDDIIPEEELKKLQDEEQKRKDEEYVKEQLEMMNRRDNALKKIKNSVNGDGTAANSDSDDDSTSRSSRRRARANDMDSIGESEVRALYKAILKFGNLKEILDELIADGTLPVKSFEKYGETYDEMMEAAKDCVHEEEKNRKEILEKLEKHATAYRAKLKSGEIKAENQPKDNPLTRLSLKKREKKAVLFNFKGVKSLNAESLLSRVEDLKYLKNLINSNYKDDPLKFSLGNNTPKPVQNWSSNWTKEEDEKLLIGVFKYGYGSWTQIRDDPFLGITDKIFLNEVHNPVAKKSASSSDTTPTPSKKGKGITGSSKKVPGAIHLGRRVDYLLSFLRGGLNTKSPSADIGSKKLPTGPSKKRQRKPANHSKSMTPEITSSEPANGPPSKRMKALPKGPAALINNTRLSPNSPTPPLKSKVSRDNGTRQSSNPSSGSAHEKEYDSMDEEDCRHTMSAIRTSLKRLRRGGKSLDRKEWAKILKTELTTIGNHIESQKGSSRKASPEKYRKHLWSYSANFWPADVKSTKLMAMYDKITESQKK

Chain of Protein translocase subunit SecA (Escherichia coli (strain K12)) (P10408 whole entry): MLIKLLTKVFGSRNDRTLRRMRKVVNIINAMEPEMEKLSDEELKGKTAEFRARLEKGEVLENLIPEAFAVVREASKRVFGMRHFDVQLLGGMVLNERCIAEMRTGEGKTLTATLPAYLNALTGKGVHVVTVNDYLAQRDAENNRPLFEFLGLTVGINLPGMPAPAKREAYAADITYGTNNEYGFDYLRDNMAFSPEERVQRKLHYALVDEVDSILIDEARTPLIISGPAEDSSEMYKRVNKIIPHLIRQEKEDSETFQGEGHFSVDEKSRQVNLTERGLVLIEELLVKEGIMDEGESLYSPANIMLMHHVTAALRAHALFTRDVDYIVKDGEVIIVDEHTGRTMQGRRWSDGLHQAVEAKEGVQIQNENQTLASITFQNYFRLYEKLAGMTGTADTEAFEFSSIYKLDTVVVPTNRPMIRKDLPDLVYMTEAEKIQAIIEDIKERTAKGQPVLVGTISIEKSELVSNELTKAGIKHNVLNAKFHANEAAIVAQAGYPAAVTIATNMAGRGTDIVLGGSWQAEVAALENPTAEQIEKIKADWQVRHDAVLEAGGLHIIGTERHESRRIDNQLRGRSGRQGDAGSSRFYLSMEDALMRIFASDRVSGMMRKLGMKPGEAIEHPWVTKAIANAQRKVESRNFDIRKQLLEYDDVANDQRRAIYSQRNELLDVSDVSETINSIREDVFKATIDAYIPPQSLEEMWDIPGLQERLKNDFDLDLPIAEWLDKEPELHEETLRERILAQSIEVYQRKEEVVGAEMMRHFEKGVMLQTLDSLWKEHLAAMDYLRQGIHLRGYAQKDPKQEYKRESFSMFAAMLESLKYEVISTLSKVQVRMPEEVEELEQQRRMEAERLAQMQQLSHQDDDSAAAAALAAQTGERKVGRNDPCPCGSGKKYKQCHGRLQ
Chain of Sialic acid-binding Ig-like lectin 9 (Homo sapiens) (Q9Y336 whole entry): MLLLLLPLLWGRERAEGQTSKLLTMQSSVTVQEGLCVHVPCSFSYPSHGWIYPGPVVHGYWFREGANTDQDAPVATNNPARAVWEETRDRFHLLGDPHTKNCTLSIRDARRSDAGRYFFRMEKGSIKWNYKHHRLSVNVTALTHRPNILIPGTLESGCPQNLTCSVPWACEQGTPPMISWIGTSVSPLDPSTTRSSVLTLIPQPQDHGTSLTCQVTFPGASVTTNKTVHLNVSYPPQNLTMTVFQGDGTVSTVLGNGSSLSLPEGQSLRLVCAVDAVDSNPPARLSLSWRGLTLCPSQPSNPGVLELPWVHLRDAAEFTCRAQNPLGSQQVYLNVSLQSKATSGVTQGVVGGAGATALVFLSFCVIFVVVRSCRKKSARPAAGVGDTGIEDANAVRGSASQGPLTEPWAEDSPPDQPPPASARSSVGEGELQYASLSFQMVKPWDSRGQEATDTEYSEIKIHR

| Compound | Percent Effect [1] [%] | Percent Effect [2] [%] | Percent Effect [3] [%] | Percent Effect [4] [%] | Percent Effect [5] [%] | Percent Effect [6] [%] | Percent Effect [7] [%] | Percent Effect [8] [%] | Percent Effect [9] [%] | Percent Effect [10] [%] | Percent Effect [11] [%] |
| --- | --- | --- | --- | --- | --- | --- | --- | --- | --- | --- | --- |
| Cc1noc(CN(Cc2ccc3c(c2)OCO3)Cc2ccc(C)o2)n1 | -2.53 | 13.5 | -9.33 | -9.31 | -5.75 | 3.21 | 13.3 | 27.4 | 8.37 | 13.6 | -6.37 |
| CSCCCN1CCn2nc(CNC(C)=O)cc2C1 | -4.2 | 0 | 6.86 | 4.06 | -7.05 | -0.455 | 8.16 | 27.3 | -1.07 | -2.5 | -4.5 |
| COc1ccccc1C1(C(=O)NCCN2CCOCC2)CCOCC1 | -0.484 | 10.8 | -1.78 | -1.23 | -0.0943 | -2.81 | 12.4 | -15.9 | 3.45 | 13.6 | -7.26 |
| O=C(C1=CCCC1)N1C[C@H](Oc2cccnc2)[C@H]2OCCC[C@H]21 | 1.45 | 5.41 | 3.36 | -3.91 | -0.977 | -2.08 | 3.47 | 7.05 | 92.1 | 3.66 | -17.8 |
| Cc1ncnc2c1CCN(c1cc(C(F)(F)F)ncn1)CC2 | -2.66 | 13.3 | -0.456 | -3.31 | -3.09 | -58.2 | 13.7 | 4.55 | 0 | 2.5 | -7.43 |
| CC(C)NC(=O)Cn1cc(-c2ccccc2)cn1 | -1.92 | 6.33 | 6.33 | -0.321 | 2.15 | 3.23 | 13.7 | -2.22 | 4.17 | 10.1 | 1.99 |
| Cc1nn(C)c2sc(C(=O)N3CCCC(n4ccnc4C)C3)cc12 (stereo unspecified) | -3.87 | 7.89 | 3.55 | 2.66 | 2.82 | -5.92 | 8.92 | 24.3 | 4.25 | 5.2 | -4.45 |
| CS(=O)(=O)NCc1n[nH]c2c1CCN(C(=O)c1ccsc1)C2 | -4.91 | 0 | 2.22 | -3.92 | -3.48 | -59.7 | 10.9 | 5.55 | -2.08 | 0 | -5 |
| Cc1cn(CC(=O)NC2CCN(C(=O)C3CC3)CC2)c2ccccc12 | -5.47 | 2.7 | -7.57 | 10.7 | 7.72 | 0.744 | 4.55 | 9.22 | 3.23 | 11.1 | -3.71 |
| O=C1[C@H]2CC[C@H](CN(S(=O)(=O)c3ccccc3)C2)N1Cc1cscn1 | -9.05 | 5.48 | 3.4 | -0.832 | -1.59 | -2.4 | -4.02 | 27.2 | -1.04 | -1.24 | 2.37 |
| COCCN1CCC(NCc2ccc(C#N)cc2)C1 (stereo unspecified) | -8.38 | 0 | -5.29 | 8.39 | 9.55 | 4.98 | 1.86 | 2.29 | 8.74 | 21.9 | -10.6 |
| COCC1c2c(cnn2C)CCN1Cc1ccc(F)cc1 (stereo unspecified) | -4.38 | -2.7 | 1.18 | -3.56 | -2.93 | 1.25 | 5.66 | -1.22 | 5.94 | 8.54 | 2.82 |
| COc1ccc(CN2CCn3c(CNS(C)(=O)=O)nnc3C2)cc1 | -9.41 | 5.41 | -37.8 | -5.71 | -16.5 | -3.5 | 2.77 | 14.7 | 0 | 5.13 | 1 |
| O=C(c1cccc(Cl)c1)N1CCCn2c(CN3CCCCC3)nnc2C1 | -9.25 | 8 | -3.61 | 1.72 | -6.3 | -2.1 | 0.441 | 10.4 | 4.25 | 3.85 | -2.51 |
| CC1(C)CC(N2Cc3nc(N4CCOCC4)ncc3C2=O)CC(C)(C)N1 | -6.55 | 2.6 | 1.41 | 1.23 | -9.93 | 2.76 | 10.8 | 13.3 | 0 | -1.24 | -0.541 |
| CC(C)Nc1ncnc2c1CCN(C(=O)Cc1ccccn1)CC2 | -6.13 | 1.33 | -12.1 | -2.69 | -6.48 | -10.4 | 10.3 | -12.6 | -2.12 | -2.56 | -11 |
